Results filed as inconclusive are left out. Unmarked numbers belong to inactive results. Activity calls are given as the source filed them. Calls follow the shape of the dose curve; as a rule, active = well fitted curve in the direction sought with a large enough effect; inconclusive = small, poorly fitted or top-dose-only effect, or another doubt; inactive = no such curve, though single readings can be large; an effect the other way counts as inactive or inconclusive.

Assay [1] has as its target Cellular tumor antigen p53 (Homo sapiens) (UniProt P04637). The assay can be described thus: Primary qHTS for small molecule compounds that upregulate eGFP-tagged delta133p53alpha (in N-terminal) cells. (AID 2060322). Also: nearly all actives have a fitted effect of over 75% in size. Also: potency is read from the fitted curve at half-maximal effect.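 As to activation: cells pre-induced with doxycycline then dosed without doxycycline; series mostly up to about 56 µM; 0% = DMSO vehicle and 100% = reference activator.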 The settings on record: NCI-H358 eGFP-delta133p53alpha fluorescence, 24 h; activation: hits give high values. The essentials:
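NCI-H358 cells pre-induced 24 h with 10 ng/ml doxycycline for eGFP-delta133p53alpha, plated dox-free and exposed 24 h at 37C to titrated compounds. Fixed, Hoechst-stained; gated GFP peak intensity by laser scanning cytometry, normalized to DMSO (0%) and 57.5 uM 5-azacytidine (100%).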

Assay [2] addresses Aldehyde dehydrogenase, mitochondrial (Homo sapiens) (UniProt P05091). The assay can be described thus: qHTS for Inhibitors of the Aldehyde Dehydrogenase Family (ALDH2) Primary screen (AID 2061308).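 Also: plate controls were vehicle for no effect and reference inhibitor for full effect; nearly all actives have a fitted effect of over 55% in size.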
In assay [3] the target is Retinaldehyde dehydrogenase 3 (Homo sapiens) (UniProt P47895). Nature of the assay: qHTS for Inhibitors of the Aldehyde Dehydrogenase Family (ALDH1A3) Primary screen (AID 2061315).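 Also: plate controls were DMSO vehicle for no effect and reference inhibitor for full effect.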 In general terms: In qHTS, concentration-response curves come from the screen itself.

Chain of Cellular tumor antigen p53 (Homo sapiens) (P04637 whole entry, looked up): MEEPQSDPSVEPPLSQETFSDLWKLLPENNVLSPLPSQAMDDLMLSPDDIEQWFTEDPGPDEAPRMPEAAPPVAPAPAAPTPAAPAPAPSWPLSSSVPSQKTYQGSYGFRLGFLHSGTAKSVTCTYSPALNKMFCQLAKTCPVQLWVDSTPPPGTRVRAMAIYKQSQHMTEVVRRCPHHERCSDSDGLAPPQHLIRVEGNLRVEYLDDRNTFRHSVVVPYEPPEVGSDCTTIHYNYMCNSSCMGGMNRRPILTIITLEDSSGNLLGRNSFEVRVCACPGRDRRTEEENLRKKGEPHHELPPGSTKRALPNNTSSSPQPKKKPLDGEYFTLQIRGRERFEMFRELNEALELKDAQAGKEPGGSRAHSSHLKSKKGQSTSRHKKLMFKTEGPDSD

`CC(=O)OC1CC(C)(C(=O)O)CC2C3=CC(=O)C4C5(C)CCC(OC6OC(C(=O)O)C(O)C(O)C6OC6OC(C(=O)O)C(O)C(O)C6O)C(C)(C)C5CCC4(C)C3(C)CCC12C` (centres undefined): the activation in assay [1] was -4.46%. The Potency result in assay [2] and in assay [3] was “inactive” in each case.
With `CC(C)=CCCC1(C)/C=C/C(OC(=O)C=C(C)C)C(C)(O)/C=C/C(=O)/C(CO)=C\C1` (centres undefined), in assay [1], the Potency was 10.4 µM (active). The Potency result in assay [2] and in assay [3] was “inactive” in each case.
For the compound `COc1cc(OC)cc(C(=O)Nc2ccc(Cl)c(-c3nc4ccc(N(C)C)cc4[nH]3)c2)c1`, the activation in assay [1] is -11.5%. Besides, the Potency result in assay [2] and in assay [3] was “inactive” each time.
With `Cn1c(=O)n(-c2ccc(C(C)(C)C#N)cc2)c2c3cc(C#Cc4cccnc4)ccc3ncc21`, the activation in assay [1] is 26.8%. Besides, the Potency entry in assay [2] and in assay [3] was “inactive” in each case.
On to `CCC(C)CNCC(=O)N1CCC2SC=CC2C1COc1cccc(C)c1` (centres undefined), for which the activation in assay [1] is 17.9%. Besides, the Potency entry in assay [2] and in assay [3] was “inactive” throughout.
For `NC(N)=N/N=C/c1ccccc1Cl`, the activation in assay [1] is 3.67%. In addition, the Potency result in assay [2] and in assay [3] was “inactive” each time.
On to `CC(C)=CCC/C(C)=C/CCC1(C)Oc2c(c(O)cc3c2CN(C(CCC(=O)O)C(=O)O)C3=O)CC1O` (centres undefined), for which, in assay [1], the activation is -13.7%. In addition, the Potency entry in assay [2] and in assay [3] was “inactive” each time.
`CC(=O)O[C@H]1CC(C)(C)CC2[C@]13CO[C@@]21CCC2[C@@]4(C)CC[C@H](O[C@@H]5OC[C@H](O[C@@H]6O[C@H](CO)[C@@H](O)[C@H](O)[C@H]6O[C@@H]6OC[C@@H](O)[C@H](O)[C@H]6O)[C@H](O)[C@H]5O[C@@H]5O[C@H](CO)[C@@H](O)[C@H](O)[C@H]5O)[C@@](C)(CO)C4CC[C@@]2(C)[C@]1(C)C[C@H]3O` (some centres undefined): the activation in assay [1] was -17.9%. The Potency result in assay [2] and in assay [3] was “inactive” throughout.
For the compound `C/C=C(/C)C(=O)OC1C(OC(C)=O)C23C(O)OC4(CCC5C6(C)CCC(OC7OC(C(=O)O)C(O)C(OC8OC(CO)C(O)C(O)C8OC8OC(C)C(O)C(O)C8OC8OCC(O)C(O)C8O)C7OC7OC(CO)C(O)C(O)C7O)C(C)(C)C6CCC5(C)C4(C)CC2OC(C)=O)C3CC1(C)C` (centres undefined), the activation in assay [1] was -7.63%. Also, the activity change, negative = inhibition in assay [2] was 23.8% [at 11.2 µM]; in assay [3] it was 2.15% [at 11.2 µM].
In the case of `C/C=C/C=C/C=C/C(=O)O[C@@H]1[C@@H](OC)C2=C(C(=O)N(C(C)C(=O)O)C2)[C@@]2(C)CCCC(C)(C)[C@H]12` (some centres undefined), the activation in assay [1] was -2.68%. The Potency entry in assay [2] and in assay [3] was “inactive” throughout.
As to `COc1cc(C(O)C(CO)Oc2ccc(CCCO[C@@H]3O[C@@H](C)[C@H](O)[C@@H](O)[C@H]3O)cc2OC)ccc1O` (some centres undefined), in assay [1], the activation is -13.4%. In addition, the Potency result in assay [2] and in assay [3] was “inactive” in each case.
With `COC(=O)C1=CO[C@@H](O[C@@H]2O[C@H](CO[C@@H]3O[C@H](CO)[C@@H](O)[C@H](O)[C@H]3O)[C@@H](O)[C@H](O)[C@H]2O)[C@@H]2C(CO)=CC[C@H]12`, in assay [1], the activation is 8.4%. Also, the Potency entry in assay [2] and in assay [3] was “inactive” each time.
On to `COC(=O)C1=CO[C@@H](O[C@@H]2O[C@H](CO)[C@@H](O)[C@H](O)[C@H]2O)[C@@H]2C(CO)=CC[C@]12O`, for which the activation in assay [1] was 1.79%. Moreover, the Potency entry in assay [2] and in assay [3] was “inactive” throughout.
With `Cc1cc2c(F)c(Oc3ncnn4cc(OCC(C)O)c(C)c34)ccc2[nH]1` (centres undefined), the activation in assay [1] is -26.8%. The Potency result in assay [2] and in assay [3] was “inactive” throughout.
As for `C/C(=C\CCC(C)(O)c1ccc(C)cc1)C(=O)O` (centres undefined), in assay [1], the activation is -12.2%. The Potency result in assay [2] and in assay [3] was “inactive” throughout.
With `C=CC(C)(O)CO[C@@H]1O[C@H](CO)[C@@H](O)[C@H](O)[C@H]1O` (some centres undefined), the activation in assay [1] was -16%. Also, the Potency result in assay [2] and in assay [3] was “inactive” each time.
For `Cc1ccc2c(c1)c1c(n2CCc2ccc(C)nc2)CCN(C)C1`, in assay [1], the activation is 14.3%. In addition, the Potency result in assay [2] and in assay [3] was “inactive” throughout.
For the compound `N#C[C@@H]1C[C@H](F)CN1C(=O)CNC1[C@H]2CN(C(=O)c3ccc(F)cc3)C[C@@H]12` (some centres undefined), the activation in assay [1] was -1%. Besides, the Potency result in assay [2] and in assay [3] was “inactive” in each case.
Consider `Cc1noc(=O)c2ccc(NC(=O)C(O)(CC(C)(C)c3cccc4c3OCC4)C(F)(F)F)cc12` (centres undefined), for which the activation in assay [1] is 19.7%. Further, the Potency entry in assay [2] and in assay [3] was “inactive” throughout.
For `CC1=CC2/C=C(\C)CC[C@@H](O)[C@@H](O)[C@@H]3O[C@@H]3C(=O)[C@]23C(=O)N[C@@H](CC(C)C)[C@@H]3[C@@H]1C` (some centres undefined), in assay [1], the activation is 0%. Besides, the Potency result in assay [2] and in assay [3] was “inactive” throughout.
For the compound `CC1CC(O)C2(OC1=O)OC1C(O)C3C4CCC5CC(OC6OC(CO)C(O)C(O)C6OC6OC(C)C(O)C(O)C6O)CCC5(C)C4CCC3(C)C1C2C` (centres undefined), the activation in assay [1] is -0.893%. Moreover, the Potency result in assay [2] and in assay [3] was “inactive” throughout.
On to `O=C(O)CCc1c(C(=O)O)[nH]c2cc(Cl)cc(Cl)c12`, for which the activation in assay [1] was 3%. The Potency result in assay [2] and in assay [3] was “inactive” in each case.
On to `O=C(O)CC/C=C\C[C@H]1CO[C@@H](c2ccccc2Cl)O[C@H]1c1ccccc1O`, for which the activation in assay [1] is -9.67%. The Potency result in assay [2] and in assay [3] was “inactive” each time.

The record behind these values is PubChem BioAssay (NCATS).
